G9a block = qHTS Assay for Inhibitors of Histone Lysine Methyltransferase G9a; Histone-lysine N-methyltransferase EHMT2 (Homo sapiens), Q96KQ7; G9a H3K9 monomethylation, AlphaScreen, 2 h; Potency, µM (doses to about 102 µM), for the others: top-dose activity, negative = inhibition, usual class: inhibitors; 8.8% of 350,000 active; AID 504332, 2011; further: on the % scale 0 is the no-effect control and ±100 the full control effect; nearly all actives have a fitted effect of over 75% in size
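Compounds were preincubated with 20 nM G9a for 15 min, after which biotinylated H3K9 peptide (500 nM) and SAM (20 uM) started a 2 h room-temperature reaction. Monomethylated product was quantified by antibody-based AlphaScreen chemiluminescence.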
12-LOX inh = Primary qHTS assay for inhibitors of human arachidonate 12S-lipoxygenase (ALOX12): Round 2; Polyunsaturated fatty acid lipoxygenase ALOX12 (Homo sapiens), P18054; purified 12hLO, xylenol orange hydroperoxide absorbance; Potency, µM (top dose mostly 108 µM), for the others: top-dose activity change, negative = inhibition, usual class: inhibitors; 1.1% of 580,000 active; further: on the % scale 0 is the no-effect control and ±100 the full control effect
Target sequence (P18054 whole entry, looked up): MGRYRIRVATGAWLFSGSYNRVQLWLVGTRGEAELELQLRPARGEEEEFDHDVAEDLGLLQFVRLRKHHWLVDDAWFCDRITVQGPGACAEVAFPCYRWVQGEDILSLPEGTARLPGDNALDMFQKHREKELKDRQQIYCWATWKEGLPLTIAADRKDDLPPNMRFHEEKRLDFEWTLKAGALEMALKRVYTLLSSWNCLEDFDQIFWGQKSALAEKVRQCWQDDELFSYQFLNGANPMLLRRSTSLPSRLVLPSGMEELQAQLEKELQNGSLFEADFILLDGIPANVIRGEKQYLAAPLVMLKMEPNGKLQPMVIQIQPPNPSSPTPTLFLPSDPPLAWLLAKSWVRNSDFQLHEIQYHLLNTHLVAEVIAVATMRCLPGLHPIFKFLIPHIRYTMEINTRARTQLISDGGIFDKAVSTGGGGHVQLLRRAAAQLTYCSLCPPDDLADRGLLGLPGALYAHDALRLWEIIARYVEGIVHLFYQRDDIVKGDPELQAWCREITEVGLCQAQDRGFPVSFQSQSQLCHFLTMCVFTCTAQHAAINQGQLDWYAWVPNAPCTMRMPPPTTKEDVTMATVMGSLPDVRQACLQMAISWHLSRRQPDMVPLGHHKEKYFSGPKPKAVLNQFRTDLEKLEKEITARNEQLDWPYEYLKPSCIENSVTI
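Purified human 12hLO at 150 nM in 25 mM Hepes, 0.01% Triton X-100, pH 7.0, preincubated 15 min at room temperature with compound. Reaction started with 40 uM arachidonic acid, 30 min at room temperature. Hydroperoxide measured by Fe-xylenol orange, 573/405 nm absorbance ratio.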
HP1b chromo inh = HTS for Inhibitors of HP1-beta Chromodomain Interactions with Methylated Histone Tails. Chromobox protein homolog 1 (Homo sapiens), P83916. AlphaScreen HP1-beta / biotin-H3K9me3 peptide binding. Potency, µM (series often up to 114 µM), for inactives: at the highest dose activity change, negative = inhibition, actives largely listed as inhibitors. 0.56% of 390,000 active. AID 540317, 2011; further: nearly all actives have a fitted effect of over 70% in size
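AlphaScreen: HP1-beta (50 nM) preformed 30 min with biotin-H3(1-18)K9me3 peptide (50 nM) in PBS pH 7.4, 0.01% Tween-20. Compound added for 30 min at RT, then streptavidin donor/nickel chelate acceptor beads (10 ug/mL) for 30 min.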
Sfp inh = qHTS Assay for Inhibitors of Bacillus subtilis Sfp phosphopantetheinyl transferase (PPTase); Biochemical Sfp PPTase activity, qHTS; Potency, µM, inactives show largest response in the series, negative = inhibition, most hits filed as inhibitors; 3.5% of 310,000 active; AID 1490, 2009;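 further: the enzyme is Sfp with the accession as filed and its product quenches rhodamine fluorescence; 0% = enzyme reaction without inhibitor and -100% = no enzyme wells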
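Buffer: 50 mM Hepes-Na pH 7.6, 10 mM MgCl2, 0.01% Nonidet P-40, 0.01% BSA. Enzyme 15 nM, pre-exposed to compound 15 min; substrates then added and fluorescence change tracked over 30 min.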
BAZ2B block = qHTS Assay for Inhibitors of BAZ2B. Bromodomain adjacent to zinc finger domain protein 2B (Homo sapiens), Q9UIF8. AlphaScreen BAZ2B-H3K14Ac peptide displacement. Potency, µM (doses to about 114 µM), without a hit: top-dose activity change, negative = inhibition, actives largely listed as inhibitors. 4.4% of 360,000 active. AID 504333, 2011; further: on the % scale 0 is the no-effect control and ±100 the full control effect; nearly all actives have a fitted effect of over 60% in size
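AlphaScreen luminescence quantifies BAZ2B engagement of H3K14Ac peptide; the protein and biotinylated peptide are both at 50 nM final, buffer PBS pH 7.4 with 0.01% Tween-20, all steps at room temperature.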
JMJD2A Tudor inh = qHTS Assay for Inhibitors of JMJD2A-Tudor Domain | Lysine-specific demethylase 4A (Homo sapiens), O75164 | AlphaScreen JMJD2A-Tudor / H3K4me3 peptide binding | Potency, µM (titrated, usually from 114 µM), for inactives: at the top dose activity change, negative = inhibition, usual class: inhibitors | 4.4% of 390,000 active | AID 504339, 2011; further: on the % scale 0 is the no-effect control and ±100 the full control effect; nearly all actives have a fitted effect of over 50% in size
* marks the source's active call; other numbers are inactive results; u = inconclusive; x = no result given; [ ] = dose if it differs, or a comment. Compounds with a hit are over-represented: about 8.7% of the library has one in this group of screens. The call rests on the fitted dose curve; in most records, active means well fitted curve in the direction sought with a large enough effect; inconclusive means small, poorly fitted or top-dose-only effect, or another doubt; inactive means no such curve, though single readings can be large; an effect the other way counts as inactive or inconclusive. Potency means the concentration at half of the fitted maximal effect.

SMILES	G9a block	12-LOX inh	HP1b chromo inh	Sfp inh	BAZ2B block	JMJD2A Tudor inh
CCOc1ccc(Br)cc1S(=O)(=O)Nc1ccccc1N1CCOCC1	12%[59 µM]	33%	45%	-7%	-4%	3%
Cc1cc(C)c2c(=O)cc(C(=O)Nc3ccccc3C)oc2c1	x	45%	x	x	x	x
CCOc1ccc(N2C(=O)N(CC(=O)NC(C)CC)c3ccccc3S2(=O)=O)cc1 (centres undefined)	x	0%	x	x	x	x
O=C(Nc1cccc(CO)c1)c1cccc2cccnc12	x	77%	x	x	x	x
CCc1ccccc1NNC(=O)c1sccc1Cl	x	x	37%	x	x	-24%
O=C(O)CCC(=O)N1CCC(O)CC1	x	-17%	x	x	x	x
CCn1c(SCC(N)=O)nnc1-c1ccco1	9%	1%	12%	6%	10%	-7%
CCN(CC(=O)Nc1ccc(OC)cc1)C(=O)Cc1cccs1	6%[0.501 µM]	u	-22%	x	50µM*	u
CC(=O)c1ccc2c(c1)Nc1ccccc1S2	2.8µM*	0%	-1%	6%	4%	-7%[57.1 µM]
COC(=O)C1=C(C)OC(n2cccc2)=C(C#N)C1c1cccc(OC)c1OC (centres undefined)	x	4%	x	x	x	x
Cc1ccc2cc(CCl)c(Cl)nc2c1	-28%[12.7 µM]	-9%	36%	-1%	u	4%
CC(C)CCC(CCN1CCCC1)c1ccc2c(c1)OCO2 (centres undefined)	-4%	0%	u	-21%	-35%	1.4µM*
CCOC(=O)c1ccc(S(=O)(=O)N2CCN(CC(O)COc3cccc(C(C)=O)c3)CC2)cc1 (centres undefined)	-9%	-69%	-13%	-20%	79µM*	18µM*
O=C(O)C1=C[C@@H](c2ccc(F)cc2)C[C@@H](OCCCCO)O1	u	489%	21%	9%	79µM*	u
O=C1c2cc(Cl)ccc2-c2c(O)cc(Cl)cc21	x	35µM*	-17%[57 µM]	x	x	u
CCN(CC)C(=O)Cn1c(C)c(/C=C/c2cc[n+](C)cc2)c2ccccc21	u	u	14%	17%	-34%	u
CC(C)C(C)NC(=O)COC(=O)c1cccc(C(=O)OCC(=O)NC(C)C(C)C)n1 (centres undefined)	10µM*	0%	29%	2%	u	u
O=c1[nH][nH]c(-c2ccccc2O)c1C(C[N+](=O)[O-])c1ccc(Cl)cc1Cl (centres undefined)	-12%[59 µM]	u	11%	24%	u	-20%
CCc1ccc(OCC2c3cc(OC)c(OC)cc3CCN2C(=S)NCCOC)cc1 (centres undefined)	16µM*	-21%	3%	-8%	u	u
CN(C)c1ccc(/C=N/OC(=O)Nc2ccccc2)cc1	-12%	0%	-6%	1%	71µM*	-34%
C/C(CCc1ccc2c(c1)OCO2)=N\NC(=S)NC(C)C	u	u	-15%	10%	u	-34%
Cc1cc(N2CCOCC2)nc2ccccc12	-1%[59 µM]	332%	27%	19%	8%	-1%
O=C(NC1CC1)C1CCN(S(=O)(=O)c2cc([N+](=O)[O-])ccc2Cl)CC1	u	-25%	7%	x	32µM*	8.9µM*
COc1cc(OC)cc(C(=O)N(CC#N)C2CC2)c1	x	4%	x	x	x	x
CCOc1ccc(CCNC(=O)CSCc2ccc(C)cc2)cc1OCC	u	-14%	15%	-13%	-2%	-23%
SMILES	G9a block	12-LOX inh	HP1b chromo inh	Sfp inh	BAZ2B block	JMJD2A Tudor inh
O=C(C1COc2cc(S(=O)(=O)NCCc3ccc(Cl)cc3)ccc2O1)N1CCCCC1 (centres undefined)	x	-44%	x	x	x	x
Cc1ccc(/C=N/NC(=O)c2cc(-c3ccccc3)nc3ccccc23)o1	2%[0.0925 µM]	-21%	13%	50µM*	u	u
COC(=O)c1cc(Cl)ccc1NC(=O)CSc1ncc(S(=O)(=O)c2ccc(Br)cc2)c(=O)[nH]1	-16%[59 µM]	u	6%	x	79µM*	-25%
CCC(=O)c1ccccc1OCCCN1CCC(Cc2ccccc2)CC1	40µM*	6.3µM*	u	u	-34%	35µM*
COc1ccccc1NS(=O)(=O)c1ccc(OC)c([N+](=O)[O-])c1	3%	8%	-7%	13%	-13%	-22%
Cn1c(=S)[nH]c2c(c1=O)C(C)(C)Cc1ccccc1-2	-51%	14µM*	9%	u	u	-36%
CCOC(=O)c1c(CSc2ccccc2)n(C)c2cc(Br)c(O)c(CN(C)C)c12	40µM*	0%	u	-18%	u	u
CC(C)(C)c1ccc(-c2cc3ccccn3c2)cc1	x	22µM*	x	x	x	x
Cc1ccccc1C(CC(=O)NCc1cccnc1)c1ccccc1 (centres undefined)	x	13%	x	x	x	x
CCOc1ccc(N2C(=O)CSC2=S)cc1	-24%	2%	48%	17%	-24%	-6%
N#Cc1c(N)oc(-c2ccco2)c1-c1ccco1	45µM*	u	-7%	32µM*	u	u
NS(=O)(=O)c1ccc(CCNCC(=O)NC2CC2)cc1	50µM*	0%	u	-1%	u	4.5µM*
CC(C)C(=O)Nc1ccc(NC(=O)C(Cl)(Cl)Cl)cc1	x	-6%	x	x	x	x
O=C(NC1CCN(c2cc(-c3ccc(F)cc3)[nH]n2)C1)c1cccnc1 (centres undefined)	x	49%	x	x	x	x
Cn1c(SCC(=O)N/N=C/C=C\c2ccco2)nc2ccccc21	x	u	u	-65%	u	56µM*
CN(CC(O)COc1cccc(CNCCOc2ccccc2)c1)C1CCCCC1 (centres undefined)	x	32%	x	x	x	x
COc1ccc(N2CCN(CC(O)COC(C)(C)C)CC2)cc1 (centres undefined)	10µM*	-16%	u	-19%	45µM*	18µM*
CCOc1ccc(S(=O)(=O)NCc2ccncc2)cc1NC(=O)c1ccccc1	56µM*	-6%	15%	x	3%	-14%
O=C(NCc1n[nH]c(=S)n1-c1ccccc1Cl)c1ccc(S(=O)(=O)N2CCCCC2)cc1	10µM*	18%	38%	-3%	4%	-32%
CN1CCN(C(c2ccc(C(F)(F)F)cc2)c2cc(Cl)c3cccnc3c2O)CC1 (centres undefined)	11µM*	u	x	45µM*	40µM*	x
NNC1=N[C@H]2CS(=O)(=O)C[C@H]2S1	9%[59 µM]	-11%	10%	0%	-5%	8.9µM*

Screens as filed in PubChem.
